SMILES strings stand for the structures. Records with an inconclusive call do not appear. A call without a number means that no potency is given here. Active and inactive are the calls of the source. Calls come from the whole dose curve; as a rule, active = well fitted cell-killing curve with a large enough effect; inconclusive = small, poorly fitted or top-dose-only effect; inactive = flat fitted curve, though single readings scatter.
Potency is the fitted concentration of half-maximal effect.

This experiment is described as follows: Cell Viability - LYMP2-007 (AID 979).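 Note: cells exposed to compound for 24 h before reading; nearly all actives have a fitted effect of over 60% in size.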 As to conditions: LYMP2-007 lymphoblastoid cell viability; series mostly up to 92.2 µM. The text has this:
NIH Chemical Genomics Center [NCGC]
NIH Molecular Libraries Screening Centers Network [MLSCN]
National Institutes of Environmental Health Sciences [NIEHS]
National Toxicology Program [NTP]
We have developed a 1536-well cell-based assay for quantitative high throughput screening (qHTS) against a number of cell lines to determine in vitro cytotoxicity of small molecules. This particular assay uses a human lymphoblastoid cell line (LYMP2-007) purchased from Coriell Institute for Medical Research.
NCGC Assay Protocol Summary:
The CellTiter-Glo luminescent cell viability assay (Promega) is a homogeneous method to measure the number of viable cells in culture. The end point readout of this assay is based on quantitation of intracellular ATP, an indicator of metabolic activity, using the luciferase reaction. Luciferase catalyzes the oxidation of beetle Luciferin to oxyluciferin and light in the presence of ATP. The luminescent signal is proportional to amount of ATP present.
Using the CellTiter-Glo luminescent cell viability assay, the amount of cellular ATP was measured in the lymphoblastoid cell line with complete culture medium following compound treatment for 24 hours. The assay was performed in opaque white Kalypsys 1536-well plates. In the screen, tetraoctylammonium bromide was used as positive control. Library compounds were measured for their ability to cause acute toxicity in the cell line, as reflected by a decrease in intracellular ATP levels, in a concentration-dependent manner. […] AC50 values were determined from concentration-response data modeled with the standard Hill equation.
qHTS protocol for CellTiter Glo lymphoblastoid cellular assay
[Step] [Parameter] [Value] [Description]
1. Reagent; 5 uL; 2500 lymphoblastoid cells/well
2. Time; 5 hr; 37 C incubation
4. Controls; 23 nL; Tetraoctylammonium bromide 6.4pM to 92 uM
5. Time; 24 hr; 37 C incubation
6. Reagent; 5 uL; CellTiter Glo reagent
7. Time; 30 min; Room Temperature
8. Detection; Luminescence; Viewlux plate reader
Keywords: cell viability, cytotoxicity, lymphoblastoid cell line, luminescence, NTPHTS, NTPHTS_NCGC, NIEHS, DSSTox, MLSMR, MLSCN, NIH Roadmap, qHTS, NCGC
Turning to `Oc1cccc(Cl)c1`, the Potency entry is “inactive”.
The result for `Nc1ccc(-c2ccc(N)c(Cl)c2)cc1Cl` reads “inactive”.
The result for `O=[N+]([O-])CCO` reads “inactive”; that for `O=C(Cc1ccccc1)OCc1ccccc1`, “inactive”; that for `BrCC(Br)C1CCC(Br)C(Br)C1` (stereo not given), “inactive”.
Consider `Oc1cccc(Cl)c1Cl`, for which the Potency result is “inactive”.
Regarding `CCCCCc1cc(O)cc(O)c1`, the Potency result is “inactive”.
`CC(C)(Cl)[N+](=O)[O-]`: the Potency result is “inactive”.
`Oc1cc(Cl)ccc1Cl`: the Potency result is “inactive”.
With `CC(C)(C)C(O)(CCc1ccc(Cl)cc1)Cn1cncn1` (stereo not given), the Potency entry was “inactive”.
On to `C(CCOCC1CO1)COCC1CO1` (stereo not given), for which the Potency entry is “inactive”.
Turning to `O=C(O)c1cc(Cl)ccc1Cl`, the Potency entry was “inactive”.
The result for `ClC=CCl` reads “inactive”; that for `CCOS(C)(=O)=O`, “inactive”.
As to `Nc1ncc([N+](=O)[O-])s1`, the Potency result was “inactive”.
Consider `ClCc1ccccn1`, for which the Potency entry was “inactive”.
With `CCCCCOC(=O)c1ccccc1C(=O)OCCCCC`, the Potency result was “inactive”.
In the case of `CCC/C=N/O`, the Potency result was “inactive”.
On to `Cc1ccc(N)c(C)c1`, for which the Potency entry was “inactive”.
As to `CC1CC(=O)O1` (stereo not given), the Potency result is “inactive”.
As to `C=CC(=O)OCC(C)C`, the Potency entry is “inactive”.
As to `CC(C)[C@]12CC(=O)[C@H](C)[C@H]1C2`, the Potency result was “inactive”.
The result for `COc1c(C(C)(C)C)cc([N+](=O)[O-])c(C)c1[N+](=O)[O-]` reads “inactive”; that for `ClC(Cl)c1ccccc1`, “inactive”; that for `FC(Cl)(Cl)Cl`, “inactive”.
As to `O=Cc1ccc2c(c1)OCO2`, the Potency result is “inactive”.
With `CCBr`, the Potency entry is “inactive”.
Take `O=[N+]([O-])c1cccc(O)c1`: the Potency result is “inactive”.
On to `C=CCOCC1CO1` (stereo not given), for which the Potency entry was “inactive”.
Regarding `c1ccc(N=NNc2ccccc2)cc1`, the Potency entry was “inactive”.
Turning to `CCCCC(CC)COC(=O)c1ccc(C(=O)OCC(CC)CCCC)c(C(=O)OCC(CC)CCCC)c1` (stereo not given), the Potency entry is “inactive”.
In the case of `CN(C)c1ccc(N)cc1`, the Potency is 50.1 µM (active).
In the case of `Cl/C=C\Cl`, the Potency result was “inactive”.
The result for `N#CC(Cl)(Cl)Cl` reads “inactive”; that for `CN=C=O`, “inactive”; that for `CN1CSC(=S)N(C)C1`, 31.6 µM (active).
Turning to `CC(Cl)(Cl)Cl`, the Potency entry was “inactive”.
With `CCOP(=S)(OCC)SCCSCC`, the Potency result is “inactive”.
In the case of `Nc1cccc(Cl)c1`, the Potency entry was “inactive”.
Consider `Cl/C=C/CCl`, for which the Potency entry was “inactive”.

The values above are taken from PubChem BioAssay (NCATS).
